VP16 counter: Gal4-VP16 reporter inhibition counter-screen. Drosophila S2 Gal4-VP16 UAS-luciferase, luminescence, 20 h. Potency, µM (series often up to 53.6 µM), inactives show top-dose activity, negative = inhibition, actives largely listed as inhibitors. hit rate 3.5% among 310,000. AID 2546;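 also: Gal4-VP16 expression switched on by copper sulfate through the metallothionein promoter; potency is read from the fitted curve at half-maximal effect; nearly all actives have a fitted effect of over 50% in size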
GALK inhibitor: galactokinase (human) inhibition | P51570 | Purified GALK, Kinase-Glo residual ATP luminescence | Potency, µM (highest dose often 57.5 µM), inactives show at the highest dose activity change, negative = inhibition, hits mostly inhibitors | hit rate 0.007% among 270,000; also: potency is read from the fitted curve at half-maximal effect
Target sequence (P51570 whole entry, looked up): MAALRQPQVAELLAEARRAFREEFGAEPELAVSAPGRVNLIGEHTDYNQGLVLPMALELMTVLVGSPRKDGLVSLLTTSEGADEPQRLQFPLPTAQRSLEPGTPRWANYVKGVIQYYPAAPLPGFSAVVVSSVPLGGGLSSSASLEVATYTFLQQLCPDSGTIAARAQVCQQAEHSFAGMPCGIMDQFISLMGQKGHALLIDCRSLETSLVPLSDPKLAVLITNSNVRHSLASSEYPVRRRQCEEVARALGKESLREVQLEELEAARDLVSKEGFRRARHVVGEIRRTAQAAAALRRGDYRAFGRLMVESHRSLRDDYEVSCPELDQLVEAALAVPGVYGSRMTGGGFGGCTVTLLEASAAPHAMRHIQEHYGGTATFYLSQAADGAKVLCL
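Compounds were pin-transferred into ATP buffer (35 uM final), then GALK plus galactose (5 nM, 100 uM final) was added. After 1 h at room temperature, Kinase-Glo Plus was added and luminescence read after 10 min.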
RORgamma inh: inhibitors of mouse ROR gamma transcriptional activity; Drosophila S2 Gal4-RORgamma UAS-luciferase reporter, 20 h; Potency, µM (titrated, usually from 53.6 µM), inactives show top-dose activity change, negative = inhibition, hits mostly inhibitors; hit rate 5.4% among 310,000; also: potency is read from the fitted curve at half-maximal effect; nearly all actives have a fitted effect of over 60% in size
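Read-out: Photinus luciferase luminescence; inhibitors lower reporter signal. Insect Schneider cells with Gal4-ROR gamma fusion under metallothionein promoter, UAS reporter; 700 uM final copper sulfate induction, 20 hr, ambient temperature.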
TrxR1 substrate: is turned over as a substrate by rat TrxR1. O89049. purified TrxR1 substrate turnover, NADPH consumption readout. Potency, µM (doses to about 114 µM), for inactives: at the top dose activity change, negative = substrate turnover. hit rate 0.01% among 390,000. AID 588456; also: potency is read from the fitted curve at half-maximal effect; nearly all actives have a fitted effect of over 50% in size
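Rat TrxR1, dispensed at 90 nM, was prereduced with 400 uM NADPH (final) for 5 min at ~22 deg C, then incubated with compound 15 min before 400 uM selenite. A first-read NADPH fluorescence drop versus no-compound background flagged substrates.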
Coupling enz: inhibits coupling enzyme system, counter-screen for aldolase hits; coupling enzyme system counterscreen, AmpLite Red fluorescence; activity change, negative = inhibition, % at 58.2 µM, hits read low; hit rate 0.67% among 290,000; in the data active = activity change below about -30%
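Activity here indicates interference with the coupling reaction, not aldolase inhibition. Compounds at 57.5 uM final met coupling enzymes for 10 min at RT; substrate and AmpLite Red detection followed, with a 525/598 nm fluorescence read after 20 min.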
TrxR1 inh: inhibitors of rat thioredoxin reductase 1 | recombinant rTrxR1, NADPH fluorescence consumption, selenite substrate | AID 588453 | hit rate 1% among 390,000 | Potency, µM (series often up to 114 µM), for inactives: top-dose activity change, negative = inhibition, actives largely listed as inhibitors | O89049; also: potency is read from the fitted curve at half-maximal effect; nearly all actives have a fitted effect of over 65% in size
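Rat TrxR1 (90 nM in the dispensed reagent) was pre-reduced with 400 uM NADPH for 5 min at room temperature, then incubated with compound for 15 min. After 400 uM selenite was added, NADPH fluorescence (Ex 340/Em 450 nm) was followed for 8 min.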
* = called active by the depositor; ? = inconclusive; . = no result given; [ ] = remark or other dose. Only some compounds are listed: those with a hit (about 5.9% of all), similar ones and a draw of the others. Unless noted, calls follow the shape of the dose curve; as a rule, active = well fitted curve in the direction sought with a large enough effect; inconclusive = small, poorly fitted or top-dose-only effect, or another doubt; inactive = no such curve, though single readings can be large; an effect the other way counts as inactive or inconclusive. % is scaled to controls: 0 for no effect and ±100 for the full control effect.

SMILES	VP16 counter	GALK inhibitor	RORgamma inh	TrxR1 substrate	Coupling enz	TrxR1 inh
Cc1ccc(-c2nc3ccccc3c(=O)n2O)cc1	14.1µM*	-0.5%	?	9.6%	1.9	21.4%
CCn1cc(C(=O)NCCc2ccc(C)cc2)c(=O)c2cc(S(=O)(=O)N(C)C)ccc21	2.4%	2.5%	34.7%	1.1%	-2.5	19.3%
Cc1cc(Cl)ccc1NC(=S)NCc1ccco1	10µM*	0.4%	?	9.3%	4.6	11.6%
COc1ccc(OC)c2c1C(=O)C(Cl)=C(Cl)C2=O	5.01µM*	0.2%	5.01µM*	-4.9%	-44.9*	0.159µM*
CCCCNC(=O)c1sc2nc(C)cc(COC)c2c1-n1cccc1	-1.2%	-1.0%	4.0%	-14.9%	-0.2	-18.7%
Cc1ccc(S(=O)(=O)N2CCOCC2)cc1C(=O)Nc1nc2ccccc2[nH]1	17.8µM*	-1.5%	15.8µM*	-10.6%	-3.4	-4.4%
CCn1c2ccccc2c2cc(NS(=O)(=O)c3ccccc3C)ccc21	-3.8%	-0.8%	3.4%	1.3%[57.1 µM]	0.8	13.3%[57.1 µM]
O=C(CCCN1C(=O)/C(=C\c2ccccc2)SC1=S)Nc1ccc(O)cc1	1.78µM*	-3.2%	2µM*	-7.3%	2.1	7.3%[57.1 µM]
CCOC(=O)C1=C(C)N(C)C(=S)NC1c1cc(OC)ccc1OC (stereo not given)	?	-3.0%	14.1µM*	-6.8%[57.1 µM]	-1.6	-1.1%[57.1 µM]
Nc1cc(N2CCOCC2)c(Cl)cc1[N+](=O)[O-]	6.3%	-1.6%	14.5%	-5.1%[57.1 µM]	-0.9	-2.6%[57.1 µM]
CCC(=O)NC(=S)Nc1ccc(-c2nc3ccc(C)cc3s2)cc1	0.891µM*	0.7%	1.12µM*	-6.4%	2.6	7.0%
Cc1ccc2c(Cl)c(C)c(N3CCCC3)nc2n1	11.2µM*	0.0%	2.82µM*	-14.8%	1.8	-25.7%
COc1ccc(-c2csc(NC(=S)NC(=O)c3cc4ccccc4o3)n2)cc1Br	-4.5%	-7.5%	-16.2%	6.0%	-0.1	17.3%
CCCCC(C)/C=C(C)/C=C(\C)C(=O)NC1=CC(O)(/C=C/C=C/C=C/C(=O)NC2=C(O)CCC2=O)C2OC2C1=O (stereo not given)	1.26µM*	.	0.562µM*	.	2.0	.
COc1cccc(-c2nn(C)c3sc(C(=O)NCc4ccc(C)o4)cc23)c1	20µM*	0.3%	7.9%	31.7%	-4.3	31.6µM*
S=C(N/N=C1\C2CN3CCN(C2)CC1(c1ccccc1)C3)Nc1ccccc1	2.82µM*	-2.3%	5.01µM*	-11.1%	-7.4	-22.7%
O=C(Nc1ccc(Cl)cc1)c1ccc(OCC2CCCO2)cc1 (stereo not given)	-0.3%	4.8%	9.9%	8.2%[57.1 µM]	3.1	6.4%[57.1 µM]
CCOc1ccc(S(=O)(=O)N(C)CC(=O)NCCN2CCOCC2)cc1	6.0%	-2.9%	-16.2%	3.1%	0.1	25.0%
CCc1cccc(OCCOC(=O)CNS(=O)(=O)c2ccc(NC(C)=O)cc2)c1	.	.	.	-4.6%	.	5.4%
CN(C)/C=C/c1onc(-c2ccccc2Cl)c1C#N	-0.8%	10.7%	?	3.0%[57.1 µM]	0.8	-9.4%[57.1 µM]
Cc1nc(N2CCCC2)c2c(C(=O)N3CCN(c4ccccc4)CC3)c(C)oc2n1	.	.	.	4.9%	.	11.6%
COc1ccccc1C(=O)NNC(=O)c1cccc(F)c1	10µM*	-1.1%	10µM*	6.9%[57.1 µM]	-7.7	7.5%[57.1 µM]
CNc1ccccc1C(C)(C)c1cc(-c2cccc([N+](=O)[O-])c2)no1	1.3%	-2.3%	23.2%	-6.7%[57.1 µM]	-1.3	-3.9%[57.1 µM]
Cc1ccc(CNC(=O)C2CCCN(c3nnc(-n4c(C)ccc4C)s3)C2)cc1 (stereo not given)	.	.	.	-4.8%	.	-24.6%
O=C(N=Nc1c(O)n(Cc2ccccc2)c2ccccc12)c1ccc(O)cc1	-26.1%	-2.4%	?	-8.1%	-2.5	-10.2%
SMILES	VP16 counter	GALK inhibitor	RORgamma inh	TrxR1 substrate	Coupling enz	TrxR1 inh
S=c1[nH]nc(CSCCOc2ccccc2)o1	-11.5%	.	?	7.7%[11.4 µM]	9.3	17.8%[11.4 µM]
CCN(CC(=O)Nc1cc(Cl)ccc1C)C(=O)COc1ccccc1F	-17.5%	-1.4%	1.3%	-3.5%	-1.6	15.0%[57.1 µM]
O=C(N/N=C/c1cccn1-c1ccc(O)cc1)c1cccc2ccccc12	15.8µM*	-8.5%	17.8µM*	-9.1%	.	-9.0%
CCOC(=O)c1sc(=NC(=O)c2ccc(OC)c(OC)c2)n(C)c1C	1.0%	1.0%	9.1%	1.6%	-0.5	17.6%
COc1ccc(N(C)S(=O)(=O)c2cccc(C(=O)Nc3nnc(C)s3)c2)cc1	.	.	.	-5.1%	.	17.2%
O=C(c1ccc(S(=O)(=O)c2cccc(Cl)c2)c([N+](=O)[O-])c1)N1CCN(Cc2ccccc2)CC1	25.1µM*	2.3%	?	8.7%[57.1 µM]	-1.5	-41.4%

Source: PubChem BioAssay (National Center for Advancing Translational Sciences (NCATS))
